# In PubChem BioAssay (NCATS):
# Inconclusive results are not listed. A number with no mark means an inactive call. Active and inactive are the calls of the source. The call rests on the fitted dose curve; in most records, active means well fitted activation curve with a large enough effect; inconclusive means small, poorly fitted or top-dose-only effect; inactive means no such curve, though single readings can be large or run the other way. Square brackets hold non-standard residues; d marks the D form. Peptide text beside a SMILES is read from it. Ala(indol-2-yl) = N[C@@H](Cc1cc2ccccc2[nH]1)C(=O)O; Aib = CC(C)(N)C(=O)O
# Biological target: Cellular tumor antigen p53 (Homo sapiens) (UniProt P04637)
# Sequence (P04637 whole entry, looked up): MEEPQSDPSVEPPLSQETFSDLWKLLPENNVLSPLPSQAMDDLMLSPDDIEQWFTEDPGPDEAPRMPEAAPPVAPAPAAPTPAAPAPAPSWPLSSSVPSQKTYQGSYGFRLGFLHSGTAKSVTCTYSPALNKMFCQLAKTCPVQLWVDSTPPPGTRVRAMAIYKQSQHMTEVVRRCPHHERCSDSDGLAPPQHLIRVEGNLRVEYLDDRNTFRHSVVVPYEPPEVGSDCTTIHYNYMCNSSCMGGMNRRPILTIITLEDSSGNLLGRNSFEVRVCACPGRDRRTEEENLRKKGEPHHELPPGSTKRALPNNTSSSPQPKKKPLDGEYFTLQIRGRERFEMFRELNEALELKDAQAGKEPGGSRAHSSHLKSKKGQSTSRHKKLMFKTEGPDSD
# Assay: Primary qHTS for small molecule compounds that upregulate eGFP-tagged delta133p53alpha (in N-terminal) cells. (AID 2060322); further: nearly all actives have a fitted effect of over 75% in size;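 on activation: cells pre-induced with doxycycline then dosed without doxycycline; series mostly up to about 56 µM; 0% = DMSO vehicle and 100% = reference activator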
# Details: NCI-H358 eGFP-delta133p53alpha fluorescence, 24 h; activation: hits give high values
# Method in brief: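 NCI-H358 cells pre-induced 24 h with 10 ng/ml doxycycline for eGFP-delta133p53alpha, plated dox-free and exposed 24 h at 37C to titrated compounds. Fixed, Hoechst-stained; gated GFP peak intensity by laser scanning cytometry, normalized to DMSO (0%) and 57.5 uM 5-azacytidine (100%).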
# Potency means the concentration at half of the fitted maximal effect.
SMILES,Potency,activation [%]
C=C(C)[C@@]12O[C@@H]1[C@@]1(C)C(=CC2=O)CC[C@@H](OC(C)=O)[C@@H]1C,30.1 µM (active),
CO[C@H]1C[C@H](O[C@H]2CC[C@@]3(C)C(=CCC4C3CC[C@]3(C)[C@@H](C5=CC(=O)OC5)CC[C@]43O)C2)O[C@@H](C)[C@@H]1O[C@@H]1O[C@H](CO[C@@H]2O[C@H](CO)[C@@H](O)[C@H](O)[C@H]2O)[C@@H](O)[C@H](O)[C@H]1O (stereo partly drawn),,0
C/C1=C/[C@@H](C)C/C=C/[C@H]2[C@@H]3O[C@]3(C)[C@@H](C)[C@H]3[C@H](Cc4c[nH]c5ccccc45)NC(=O)[C@]32C(=O)/C=C\C(=O)[C@@H]1O,11.7 µM (active),
C=C1[C@@H](C)[C@H]2[C@H](Cc3ccccc3)NC(=O)[C@]23[C@H](OC(C)=O)/C=C/[C@](C)(O)C(=O)[C@@H](C)C/C=C/[C@H]3[C@@H]1O,,-8.04
CC(=O)OC[C@]12C[C@H](OC(C)=O)C(C)=C[C@H]1O[C@@H]1[C@H](O)[C@@H](O)[C@@]2(C)[C@]12CO2,0.467 µM (active),
COC(=O)N1CCN(C(=O)Cc2ccc(Cl)c(Cl)c2)[C@@H](CN2CCCC2)C1,,1.91
C/C=C(\C)C(=O)OC1CC2C(C)(C)OC(=O)CC(OC(C)=O)C2(C)C2CC(OC(=O)C(C)C)C3(C)C(c4ccoc4)CC4OC43C12C (stereo not drawn),,-19.8
CC(C)(NC(=O)[C@@H](N)Cc1ccc(O)cc1)C(=O)N[C@@H](Cc1cc2ccccc2[nH]1)C(=O)N[C@@H](Cc1ccccc1)C(=O)O (H-Y[Aib][Ala(indol-2-yl)]F-OH),,7
